Laboratory results published in PubChem BioAssay.

Assays:
[1] = tested on: Human papillomavirus type 1a protein E7 (residues 44-93); assay: HPV1a E7 fragment binders on microarrays, primary screen, biochemical, small-molecule microarray, residues 44-93, 635 nm fluorescence (AID 1108); settings: small-molecule microarray binding, fluorescence 635 nm; higher = more signal;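 note: E7 fragment applied at 1 µg/mL in TBST for 1 h at 4 C; score combines spot fluorescence with its signal to noise ratio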
[2] = modulators of HCV replicon luciferase signal, primary screen, HCV replication inhibitor project, Huh7 cells, luciferase reporter (AID 1109); settings: 48 h, higher = more signal;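 note: huh7 hepatoma cells harbouring a luciferase neomycin HCV replicon reporter; luciferase luminescence as measure of HCV replicon replication; test concentration not given here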
[3] = molecular target: Left-right determination factor 2 (Homo sapiens) (UniProt O00292); assay: LEFTY2 binders on small-molecule microarrays, primary screen, biochemical, small-molecule microarray, 635 nm fluorescence scan (AID 1110); settings: LEFTY2 binding, higher = more signal
Chain of Left-right determination factor 2 (Homo sapiens) (O00292 whole entry, looked up): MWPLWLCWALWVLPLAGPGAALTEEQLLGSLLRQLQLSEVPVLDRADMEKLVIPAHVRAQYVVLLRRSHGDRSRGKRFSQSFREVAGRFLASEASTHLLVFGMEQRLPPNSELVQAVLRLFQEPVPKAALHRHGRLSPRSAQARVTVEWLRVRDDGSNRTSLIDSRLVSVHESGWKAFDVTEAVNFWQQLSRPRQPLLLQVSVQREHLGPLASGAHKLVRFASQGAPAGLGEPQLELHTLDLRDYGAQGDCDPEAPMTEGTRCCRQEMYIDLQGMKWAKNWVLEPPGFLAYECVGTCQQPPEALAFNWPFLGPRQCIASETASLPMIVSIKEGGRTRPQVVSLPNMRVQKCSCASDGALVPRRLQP

[4] = molecular target: Calmodulin-1 (Homo sapiens) (UniProt P0DP23); assay: CALM1 binders on microarrays, EGTA buffer, profiling panel, biochemical, small-molecule microarray, Cy5-labelled CALM1 (AID 1111); settings: Cy5-CALM1 binding fluorescence, higher = more signal;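 note: labelled calmodulin applied in Tris saline Tween buffer holding calcium plus EGTA and DTT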
[5] = molecular target: Calmodulin-1 (Homo sapiens) (UniProt P0DP23); assay: calcium-bound CALM1 binders on microarrays, profiling panel, artefact control for SMM control-protein annotation, biochemical, small-molecule microarray, Cy5-labelled CALM1, plus calcium (AID 1112); settings: Cy5-CALM1 binding fluorescence, higher = more signal;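 note: score merges spot fluorescence with signal to noise from triplicate slides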
[6] = small-molecule microarray binders of probe aWnt5a, primary screen, biochemical, biotinylated probe, 635/667 nm fluorescence (AID 1113); settings: higher = more signal;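 note: score merges 667 nm fluorescence intensity with signal-to-noise per printed feature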
[7] = small-molecule microarray binders of probe aShh, primary screen, biochemical, biotinylated probe, 635/667 nm fluorescence (AID 1114); settings: higher = more signal;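 note: probe is biotin-labelled aShh protein from a stem cell growth factor screen; measures binding of labelled protein to compounds printed on the slide; score merges feature fluorescence at 667 nm with signal-to-noise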
[8] = small-molecule microarray binders of probe aNog, primary screen, biochemical, biotinylated probe, 635/667 nm fluorescence (AID 1115); settings: higher = more signal;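 note: probe is biotinylated aNog protein used at 0.15 µg/mL for 1 h at 4 C; z-score combines 667 nm fluorescence of each spot with its signal to noise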
[9] = molecular target: Torsin-1A-interacting protein 1 (Homo sapiens) (UniProt Q5JTV8); assay: LAP1 binders from COS7 cell lysate, primary screen, small-molecule microarray, 635/667 nm fluorescence (AID 1116); settings: COS7-hLAP1 lysate binding, 635 nm fluorescence, higher = more signal
Chain of Torsin-1A-interacting protein 1 (Homo sapiens) (Q5JTV8 whole entry, looked up): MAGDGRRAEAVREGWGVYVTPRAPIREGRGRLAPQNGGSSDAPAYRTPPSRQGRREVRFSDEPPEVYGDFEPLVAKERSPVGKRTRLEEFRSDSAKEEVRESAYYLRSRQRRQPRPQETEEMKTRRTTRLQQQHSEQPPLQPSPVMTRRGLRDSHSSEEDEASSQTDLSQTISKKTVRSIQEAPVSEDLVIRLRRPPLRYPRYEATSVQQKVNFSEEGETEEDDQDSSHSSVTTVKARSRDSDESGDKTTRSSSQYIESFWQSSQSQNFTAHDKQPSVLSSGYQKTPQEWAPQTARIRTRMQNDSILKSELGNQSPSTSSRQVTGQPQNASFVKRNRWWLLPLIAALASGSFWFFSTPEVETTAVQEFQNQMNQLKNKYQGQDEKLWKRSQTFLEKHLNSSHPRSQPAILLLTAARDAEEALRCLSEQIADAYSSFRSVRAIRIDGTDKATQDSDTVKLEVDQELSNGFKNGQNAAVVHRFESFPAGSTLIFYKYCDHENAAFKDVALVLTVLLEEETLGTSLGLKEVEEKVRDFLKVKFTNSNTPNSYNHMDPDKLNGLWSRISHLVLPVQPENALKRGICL

[10] = molecular target: Alpha-bungarotoxin (Bungarus multicinctus) (UniProt P60615); assay: alpha-bungarotoxin binders on microarray, profiling panel, artefact control for SMM control protein annotation, biochemical, small-molecule microarray, Alexa647 label, 635/667 nm fluorescence (AID 1117); settings: alpha-BTX-A647 binding fluorescence, higher = more signal
Chain of Alpha-bungarotoxin (Bungarus multicinctus) (P60615 whole entry, looked up): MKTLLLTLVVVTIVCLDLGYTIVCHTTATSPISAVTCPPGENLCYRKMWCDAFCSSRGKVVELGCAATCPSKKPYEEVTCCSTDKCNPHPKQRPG

| Compound | composite z-score [1] | z-score [2] | composite z-score [3] | composite z-score [4] | composite z-score [5] | composite z-score [6] | composite z-score [7] | composite z-score [8] | composite z-score [9] | composite z-score [10] |
| --- | --- | --- | --- | --- | --- | --- | --- | --- | --- | --- |
| COCCOC(=O)N1C(=O)[C@@]2(c3cc(C#CCNC(N)=O)ccc31)[C@H](c1ccc(OCCO)cc1)N1[C@H](c3ccccc3)[C@H](c3ccccc3)OC(=O)[C@H]1[C@@H]2C(=O)N1CCCCCCC1 | 0.853 | 0.225 | -0.11 | 0.914 | 0.966 | -0.027 | 0.485 | 0.401 | 0.242 | 1.24 |
| Cc1cc(C)c(C(O)C2C=CC3C(=O)N(C)C(=O)C3N2N2CCCCC2)c(C)c1 (stereo not given) | 1.37 | 0.186 | 0.314 | 1.75 | 0.22 | 0.0437 | 0.308 | 1.45 | 0.959 | 2.36 |
| CN1C(=O)C2C=CC(C(O)c3ccc(N(C)C)cc3)N(Nc3ccc([N+](=O)[O-])cc3[N+](=O)[O-])C2C1=O (stereo not given) | 0.501 | -0.353 | 0.371 | 0.49 | 0.697 | 0.055 | 0.446 | 1.7 | 1 | 0.988 |
| CC(C)CN1C(=O)[C@@]2(Cc3ccccc31)c1ccccc1C(=O)N(C1CCCCC1)[C@H]2c1ccc(CO)cc1 | -0.973 | -0.192 | -0.841 | -0.0258 | 0.644 | -0.0944 | -0.0626 | 0.697 | -0.256 | -1.06 |
| COc1ccc(NN2C(C(O)c3cc(OC)c(OC)c(OC)c3)C=CC3C(=O)N(C4CCCCC4)C(=O)C32)cc1 (stereo not given) | 1.22 | -1.92 | -0.346 | 1.58 | 0.509 | 0.114 | -0.226 | 0.273 | 0.479 | 1.96 |
| O=C(CS)NCCCCCNC(=O)[C@H]1C[C@H]2C(=O)N[C@@H](Cc3ccccc3)C(=O)N2[C@H]1c1ccc(O)cc1 | 0.151 | -0.488 | 0.406 | 0.741 | 0.748 | -0.0977 | 0.184 | 0.185 | 0.792 | 3 |
| CO[C@H]1O[C@H](CO)[C@@H](OC(=O)Nc2ccccc2)[C@H](OC(=O)Nc2ccc3c(c2)OCO3)[C@@H]1OC(=O)Nc1ccc2c(c1)OCO2 | 1.32 | -0.245 | -0.244 | 1.92 | -0.819 | -0.0944 | 0.151 | 0.038 | 1.99 | 0.361 |
| COc1ccc(CCNC(=O)[C@@]2(c3ccc([N+](=O)[O-])cc3)CC(=O)N(C(C)C)[C@@H]2c2ccc(CO)cc2)cc1 | 0.0008 | -0.309 | -1.6 | -0.63 | -0.0462 | -0.129 | 0.0557 | 0.132 | 0.228 | -0.631 |
| CCCC=C(CCC)[C@@H](NC(=O)c1ccc(C(F)(F)F)cc1)c1ccccc1 | 1.17 | -1.43 | -0.0957 | 0.815 | 0.793 | 0.0094 | 0.213 | 0.644 | 0.432 | 0.25 |
| Cc1ccc(S[C@]2(C(=O)NC(C)C)CC(=O)N(Cc3cc(C(F)(F)F)cc(C(F)(F)F)c3)[C@@H]2c2ccc(CO)cc2I)cc1 | 0.785 | -0.563 | -0.832 | -0.502 | -0.384 | -0.132 | 0.0815 | -0.036 | -0.596 | 0.57 |
| COCCOC(=O)N1C(=O)[C@@]2(c3cc(C#CCCO)ccc31)[C@H](c1ccc(O)cc1)N1[C@H](c3ccccc3)[C@H](c3ccccc3)OC(=O)[C@H]1[C@@H]2C(=O)Nc1nc2ccccc2s1 | 1.37 | 0.688 | 0.704 | 0.207 | -0.567 | -0.0256 | -0.167 | -0.223 | 0.234 | 1.46 |
| [N-]=[N+]=NCc1ccccc1C[C@]1(C(=O)N2CCCCC2)N=C(c2ccc(OCCCO)cc2)O[C@H]1c1ccccc1CN=[N+]=[N-] | 1.41 | -2.73 | -0.406 | 1.67 | 0.855 | 0.0375 | 0.503 | 1.25 | 1.95 | 1.11 |
| C[C@]1(C(=O)NCc2ccccc2)c2ccccc2C(=O)N(Cc2cc(C(F)(F)F)cc(C(F)(F)F)c2)[C@H]1c1ccc(CO)cc1 | 1.1 | -2.06 | 0.159 | 0.956 | 0.844 | -0.0519 | 1.39 | -0.0047 | 0.541 | 0.615 |
| O=C1OCC=C[C@H]2OC34C=CCN(Cc5ccccc5)C(=O)[C@H]3N(CCCCCO)C(=O)[C@@H]4[C@@H]12 (stereo not given in full) | -0.646 | -0.615 | -1.84 | -0.398 | 1.08 | -0.169 | -0.138 | 0.161 | -0.328 | -1.52 |
| CO[C@H]1COC(=O)CC=C[C@H](C)[C@@H](OC)COC(=O)CC=C[C@@H]1C | -0.366 | -0.0985 | 0.724 | -1.61 | -1.87 | -0.181 | 0.126 | -0.63 | -0.0807 | -0.86 |
| C=CC[C@@]1(C(=O)NCC(O)CO)N=C(c2ccc(OCCCO)cc2)O[C@@H]1c1ccccc1CN=[N+]=[N-] (stereo not given in full) | 1.43 | -1.11 | -1.44 | 0.778 | -0.0262 | -0.119 | 0.261 | 0.824 | 2.6 | 0.0177 |
| C=CCC(OC(C)=O)[C@@H]1[C@@H](N(Cc2cc3ccccc3o2)C(=O)c2ccc(C)cc2)c2cc(OCCCO)ccc2N1C(=O)c1ccc2ccccc2n1 (stereo not given in full) | -0.185 | 0.725 | 0.21 | -0.197 | 0.574 | -0.148 | -0.043 | 0.421 | -0.0354 | 0.432 |
